Source: PubChem BioAssay AID1986 (Sanford-Burnham Center for Chemical Genomics, 2009)
Among all 290,000 compounds or so, about 890 (0.31%) were called active. Cut-off read from the data, not from the text of the source: active = inhibition mostly above about 52% (no sharp cut-off); inactive = mostly below about 76%. The entries come from a sample that favours actives as a whole.

Test: inhibitors of HIV fusion peptide binding, primary screen, biochemical, uHTS, fluorescence dequenching (AID 1986)
Settings: cell-free peptide binding, 30 min, stronger effect = higher value
[1] = measured here: repeat confirmation average inhibition, at 18.6 µM

With `Cc1c(C(=O)NC(c2ccccn2)C(F)(F)F)oc2c(F)cccc12` (configuration not stated) as the compound, how does the inhibition (at 20 µM) read?
Its inhibition is 0.9% (inactive).

With `N/C(=N\NC(=O)c1cccs1)c1cc2ccccc2oc1=O` as the compound, how does the inhibition (at 20 µM) read?
The inhibition was 1.8% (inactive).

Which inhibition (at 20 µM) does the source give for `Cc1ccc(NC(=O)c2ccc3nsnc3c2)c(Cl)c1` here?
The inhibition was 1.6% (inactive).

Which inhibition (at 20 µM) does the source give for `CCCCC[C@H](O)/C=C/[C@@H]1[C@@H](C/C=C\CCCC(=O)O)[C@H]2CO[C@@H]1C2` here?
Its inhibition is 3.4% (inactive).

For `Cc1cc(N2CCOCC2)n2nc(C(F)(F)F)c(-c3ccccc3)c2n1`, which inhibition (at 20 µM) is on record?
The inhibition was 0.1% (inactive).

With `Cc1ccc(/C=C(\CCC(=O)O)c2nc3ccccc3s2)cc1[N+](=O)[O-]` as the compound, how does the inhibition (at 20 µM) read?
Its inhibition is 27.3% (inactive).

For `CN(C)/C=C/C(=O)c1ccc(S(=O)(=O)c2ccccc2)cc1`, which inhibition (at 20 µM) is on record?
The inhibition was 2.7% (inactive).

Which results are given for `COc1cc(/C=C2/SC(=S)N(Cc3ccccc3)C2=O)cc(Cl)c1O`?
inhibition (at 20 µM): 119% (active); inhibition [1]: 88%

Which inhibition (at 20 µM) does the source give for `C/C(C/C(C)=C1/SC(=S)NC1=O)=C1\SC(=S)NC1=O` here?
The inhibition was 69.5% (active).

For `Cc1cccn2c(=O)c(/C=C3\SC(=S)NC3=O)c(NCCCN3CCOCC3)nc12`, which inhibition (at 20 µM) is on record?
Its inhibition is 75.8% (inactive).

What about the inhibition [1] of the same compound?
The inhibition was 7.4%.

Which inhibition (at 20 µM) does the source give for `CC[n+]1ccc(/C=C/c2c[nH]c3ccccc23)cc1` here?
The inhibition was 97.2% (active).

What about the inhibition [1] of the same compound?
The inhibition was 77.7%.

Which inhibition (at 20 µM) does the source give for `O=C(NCc1cc([N+](=O)[O-])ccc1O)c1cccc(NS(=O)(=O)c2ccccc2)c1` here?
Its inhibition is 4% (inactive).

Which inhibition (at 20 µM) does the source give for `O=C1NC(=S)N(C(=O)c2ccc(F)cc2)/C1=C/c1ccccc1` here?
Its inhibition is 79% (inactive).

And the inhibition [1]?
The inhibition was 19.2%.

With `CC(C)=C1C(=O)NN(c2cccc(Cl)c2)C1=O` as the compound, how does the inhibition (at 20 µM) read?
Its inhibition is 60% (inactive).

What about the inhibition [1] of the same compound?
Its inhibition is 0.7%.

For `COc1ccc(NC(=O)c2ccccc2OCc2c(C)noc2C)cc1OC`, which inhibition (at 20 µM) is on record?
The inhibition was 2.3% (inactive).

For `COc1cc([N+](=O)[O-])ccc1NC(=O)NCc1ccccn1`, which inhibition (at 20 µM) is on record?
The inhibition was -3.2% (inactive).

For `COc1cc(/C=C2\C(=O)ON=C2c2ccccc2)cc(Cl)c1O`, which inhibition (at 20 µM) is on record?
The inhibition was 45.2% (inactive).

Which inhibition (at 20 µM) does the source give for `Cc1cc2nc3s/c(=C/c4ccc(-c5ccccc5C(=O)O)o4)c(=O)n3c2cc1C` here?
Its inhibition is 116% (active).

What about the inhibition [1] of the same compound?
The inhibition was 108%.

For `COC(=O)c1ccc(OCC2c3cc(OC)c(OC)cc3CCN2C(=O)c2ccco2)cc1` (configuration not stated), which inhibition (at 20 µM) is on record?
The inhibition was -1.1% (inactive).

With `COc1ccccc1-c1ccc(/C=C2/C=C(CC(C)C)OC2=O)o1` as the compound, how does the inhibition (at 20 µM) read?
The inhibition was 40.1% (inactive).

For `CCOC(=O)c1c(-c2ccc(OC)cc2)csc1/N=C/C1=C(O)CCCC1=O`, which inhibition (at 20 µM) is on record?
Its inhibition is 71.6% (active).

Which inhibition (at 20 µM) does the source give for `Nc1nnc(CC(=O)N/N=C/c2ccc([N+](=O)[O-])cc2)s1` here?
Its inhibition is -2.4% (inactive).

For `CCCCN1C(=O)/C(=C/C=C2\N(C)c3ccccc3C2(C)C)SC1=S`, which inhibition (at 20 µM) is on record?
The inhibition was -0.3% (inactive).

Which inhibition (at 20 µM) does the source give for `CN(C)c1ccc(/C=N/N(CCC#N)C2=NS(=O)(=O)c3ccccc32)cc1` here?
The inhibition was 69.3% (active).

What about the inhibition [1] of the same compound?
The inhibition was 64.2%.

Which inhibition (at 20 µM) does the source give for `COc1cc2c(cc1OC)CN(C(=O)c1sc(-c3cnccn3)nc1C)CC2` here?
Its inhibition is 0.1% (inactive).

For `COc1ccccc1N=C1NC(=O)/C(=C/c2ccc(N(C)C)cc2)S1`, which inhibition (at 20 µM) is on record?
Its inhibition is 52.4% (active).

For `CC12CC3CC(C)(C1)CC(C(=O)NC1=NCCS1)(C3)C2`, which inhibition (at 20 µM) is on record?
Its inhibition is -1.5% (inactive).

Which inhibition (at 20 µM) does the source give for `C#CCN1C(=O)S/C(=C\c2ccc(-c3ccc(Cl)c(C(=O)O)c3)o2)C1=O` here?
Its inhibition is 18.9% (inactive).

With `O=C(Nc1sc2c(c1C(=O)O)CCCC2)C(=O)N1CCOCC1` as the compound, how does the inhibition (at 20 µM) read?
The inhibition was 2.6% (inactive).

Which inhibition (at 20 µM) does the source give for `O=C(Nc1cc(C(=O)N2CCCC2)ccc1N1CCCC1)c1ccccc1F` here?
The inhibition was 2.6% (inactive).

Which inhibition (at 20 µM) does the source give for `Cc1[nH]c(=O)[nH]c(=O)c1S(=O)(=O)N1CCCC(C(=O)NCCC2=CCCCC2)C1` (configuration not stated) here?
Its inhibition is 0.7% (inactive).

For `O=C1NC(=S)N(C(=O)c2ccc(F)cc2)/C1=C/c1cccnc1`, which inhibition (at 20 µM) is on record?
The inhibition was 4.6% (inactive).

Which inhibition (at 20 µM) does the source give for `O=C1/C(=C/c2ccco2)SC(=S)N1C1CCS(=O)(=O)C1` (configuration not stated) here?
Its inhibition is 39.9% (inactive).

Which inhibition (at 20 µM) does the source give for `CCOC(=O)C1=C(CC)OC(N)=C(C#N)C1c1ccc(OC)c(C)c1OC` (configuration not stated) here?
The inhibition was -1.8% (inactive).

With `COc1ccc(OC)c(CN2CCN(S(=O)(=O)c3ccc(NC(C)=O)cc3)CC2)c1` as the compound, how does the inhibition (at 20 µM) read?
Its inhibition is -1.6% (inactive).

With `O=C(NN1C(=O)/C(=C/C=C/c2ccco2)SC1=S)c1ccccc1O` as the compound, how does the inhibition (at 20 µM) read?
The inhibition was 65.1% (inactive).

What about the inhibition [1] of the same compound?
Its inhibition is 46.4%.

With `Cc1ccc(-c2csc3ncnc(SCc4ccc(C(=O)O)cc4)c23)cc1` as the compound, how does the inhibition (at 20 µM) read?
Its inhibition is 66.8% (active).

With `Cc1cc(C)n2nc(C(=O)N/N=C/c3ccco3)nc2n1` as the compound, how does the inhibition (at 20 µM) read?
Its inhibition is -0.3% (inactive).

With `CC1=CN2C(=N)/C(=C/c3ccc(C)o3)C(=O)N=C2S1` as the compound, how does the inhibition (at 20 µM) read?
The inhibition was 5.4% (inactive).

Which results are given for `Cc1ccc(NC(=O)CN2C(=O)S/C(=C\c3ccc(-c4cccc(C(=O)O)c4C)o3)C2=O)cc1C`?
inhibition (at 20 µM): 68.7% (inactive); inhibition [1]: 6.8%

Which inhibition (at 20 µM) does the source give for `CC1=C(C#N)C(=O)N(C2CCS(=O)(=O)C2)C(=O)/C1=C\c1ccc(C)o1` (configuration not stated) here?
Its inhibition is 101% (active).

With `C=CCN=C1S/C(=C\c2ccc(N(C)C)cc2)C(=O)N1CC=C` as the compound, how does the inhibition (at 20 µM) read?
The inhibition was 2.1% (inactive).

For `Cc1cccc(C)c1-n1cccc1/C=C1/C(=N)N2C(=NC1=O)SN=C2S(C)(=O)=O`, which inhibition (at 20 µM) is on record?
The inhibition was 68.4% (active).

With `COc1ccc(CC(NC(C)=O)C(=O)N2CCN(C(=O)N(C(C)C)C(C)C)CC2)cc1` (configuration not stated) as the compound, how does the inhibition (at 20 µM) read?
Its inhibition is -0.1% (inactive).

With `O=C(OCc1ccccc1)c1cnc(Cl)c(Cl)c1` as the compound, how does the inhibition (at 20 µM) read?
The inhibition was -1.7% (inactive).

What does the source list for `Nc1c(C(=O)NC2CC2)sc2nc3c(c(-c4ccco4)c12)CC/C3=C/c1ccco1`?
inhibition (at 20 µM): 64.6% (inactive); inhibition [1]: 21.7%

For `CCN(CC)c1ccc2c(Cl)cc(=O)oc2c1`, which inhibition (at 20 µM) is on record?
The inhibition was 3.7% (inactive).

With `CN(C(=O)COC(=O)CNC(=O)c1ccccc1Cl)c1ccccc1` as the compound, how does the inhibition (at 20 µM) read?
Its inhibition is -0.3% (inactive).

For `O=C(CCN1C(=O)/C(=C\c2ccco2)SC1=S)Nc1ccc(C(=O)O)c(O)c1`, which inhibition (at 20 µM) is on record?
The inhibition was 75.4% (active).

With `Cc1ccc(NS(=O)(=O)c2cc(C(=O)N3CCN(C)CC3)ccc2C)cc1` as the compound, how does the inhibition (at 20 µM) read?
Its inhibition is -0.2% (inactive).

For `COc1cc(/C=C2/SC(=S)N(Cc3ccccc3)C2=O)ccc1O`, which inhibition (at 20 µM) is on record?
The inhibition was 6% (inactive).

With `CCN(CC)c1ccc(/C=C2/SC(=O)N(C(C)C)C2=O)o1` as the compound, how does the inhibition (at 20 µM) read?
The inhibition was 2.5% (inactive).

Which inhibition (at 20 µM) does the source give for `CCOc1cc(/C=N/NC(=O)CN2CCOCC2)ccc1OCc1ccc(Cl)cc1` here?
Its inhibition is 0.5% (inactive).

Which inhibition (at 20 µM) does the source give for `COc1ccc(OC)c(C2Nc3c(Cl)ccc(C(=O)O)c3C3C=CCC32)c1` (configuration not stated) here?
The inhibition was 38.2% (inactive).

Which inhibition (at 20 µM) does the source give for `N#C/C(=C\c1ccc(N2CCCCC2)o1)C(N)=O` here?
Its inhibition is 91.9% (active).

With `N#Cc1c(-c2ccccc2)nc(SCC(=O)Nc2ccccc2)[nH]c1=O` as the compound, how does the inhibition (at 20 µM) read?
Its inhibition is 22% (inactive).

For `COc1cc(OC)cc(C(=O)n2nc(C)cc2C)c1`, which inhibition (at 20 µM) is on record?
Its inhibition is -0.7% (inactive).
